The nature of test [1]: Quantitative High-Throughput drug screen in 47 multiple myeloma cell lines against the NCATS MIPE library collection: OCIMY1_PLB cell viability assay (AID 1918979). Also: nearly all actives have a fitted effect of over 35% in size. Particulars: OCI-MY1 myeloma viability, CellTiter-Glo ATP, 48 h; series mostly up to 45.8 µM. In outline:
(§1)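 ATP-based luminescence (CellTiter-Glo, 5 min RT incubation) quantified surviving cells following two days' treatment with MIPE 4.0 agents at 37 °C, 5% CO2.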

Test [2] can be described thus: Quantitative High-Throughput drug screen in 47 multiple myeloma cell lines against the NCATS MIPE library collection: MM1S_ATCC cell viability assay (AID 1918980). Also: nearly all actives have a fitted effect of over 45% in size. Also: potency is read from the fitted curve at half-maximal effect. Particulars: MM1S myeloma viability, CellTiter-Glo ATP luminescence, 48 h; series mostly up to 45.8 µM. In outline: as §1
(ATP-based viability assays read luminescence as a measure of living cells.)

Test [3] in a line: Quantitative High-Throughput drug screen in 47 multiple myeloma cell lines against the NCATS MIPE library collection: L363_DSMZ cell viability assay (AID 1918984). Also: nearly all actives have a fitted effect of over 40% in size. Also: potency is read from the fitted curve at half-maximal effect. Particulars: L363 myeloma viability, CellTiter-Glo ATP luminescence, 48 h; series mostly up to 45.8 µM. In outline:
as §1

A short description of test [4]: Quantitative High-Throughput drug screen in 47 multiple myeloma cell lines against the NCATS MIPE library collection: MM1R_ATCC cell viability assay (AID 1918981). Also: nearly all actives have a fitted effect of over 35% in size. Also: potency is read from the fitted curve at half-maximal effect. The following applies: MM1R multiple myeloma cells, CellTiter-Glo viability, 48 h; series mostly up to 45.8 µM. In outline:
as §1

A short description of test [5]: Quantitative High-Throughput drug screen in 47 multiple myeloma cell lines against the NCATS MIPE library collection: LP1_DSMZ cell viability assay (AID 1918982). Also: nearly all actives have a fitted effect of over 35% in size. Also: potency is read from the fitted curve at half-maximal effect. The following applies: LP1 myeloma viability, CellTiter-Glo ATP luminescence, 48 h; series mostly up to 45.8 µM. In outline:
as §1

Test [6] can be described thus: Quantitative High-Throughput drug screen in 47 multiple myeloma cell lines against the NCATS MIPE library collection: KMS34_JCRB cell viability assay (AID 1918985). Also: nearly all actives have a fitted effect of over 40% in size. Also: potency is read from the fitted curve at half-maximal effect. Particulars: KMS34 myeloma viability, CellTiter-Glo ATP luminescence, 48 h; series mostly up to 45.8 µM. In outline:
as §1

Test [7] in a line: Quantitative High-Throughput drug screen in 47 multiple myeloma cell lines against the NCATS MIPE library collection: KMS28PE_JCRB cell viability assay (AID 1918983). Also: nearly all actives have a fitted effect of over 35% in size. Also: potency is read from the fitted curve at half-maximal effect. Particulars: KMS28PE multiple myeloma viability, CellTiter-Glo ATP, 48 h; series mostly up to 45.8 µM. In outline: as §1
Test [8] is described as follows: Quantitative High-Throughput drug screen in 47 multiple myeloma cell lines against the NCATS MIPE library collection: NCIH929_DSMZ cell viability assay (AID 1918978). Also: nearly all actives have a fitted effect of over 35% in size. The following applies: NCI-H929 myeloma viability, CellTiter-Glo ATP, 48 h; series mostly up to 45.8 µM. In outline:
as §1

The values that follow come from PubChem BioAssay (NCATS).

Results filed as inconclusive are left out. Active and inactive are the calls of the source. Calls follow the shape of the dose curve; as a rule, active = well fitted curve in the direction sought with a large enough effect; inconclusive = small, poorly fitted or top-dose-only effect, or another doubt; inactive = no such curve, though single readings can be large; an effect the other way counts as inactive or inconclusive.

In the case of `CC1(C)S[C@H]2[C@H](NC(=O)[C@@H](N)c3ccc(O)cc3)C(=O)N2[C@@H]1C(=O)O`, the Potency result in test [1] was “inactive”. Besides, the Potency is 5.9 µM (active) in test [2] and 2.64 µM (active) in test [3].
Turning to `CC(C)(C)c1cc(C(=O)O)c(NC(=O)Nc2ccc3[nH]ncc3c2)s1`, the Potency in test [2] is 16.6 µM (active). Also, the Potency entry in test [4], in test [5] and in test [6] was “inactive” throughout.
For the compound `Nc1nc(F)nc2c1ncn2[C@@H]1O[C@H](COP(=O)(O)O)[C@@H](O)[C@H]1O`, the Potency in test [4] was 18.7 µM (active).
As to `CC(C)n1cnc2c(NCCCCCCNC(=O)OC(C)(C)C)nc(NCCO)nc21`, the results for the Potency in test [2], in test [4] and in test [5] were 20.9 µM (active), 20.9 µM (active) and 18.7 µM (active), respectively.
As to `CCS(=O)(=O)N1CC(CC#N)(n2cc(-c3ncnc4[nH]ccc34)cn2)C1`, the Potency result in test [1] and in test [3] was “inactive” each time. Besides, the Potency in test [2] is 20.9 µM (active).
For `CC(=O)Oc1cc2c(s1)CCN(C(C(=O)C1CC1)c1ccccc1F)C2` (stereo not given), the results for the Potency in test [2] and in test [3] were 0.833 µM (active) and 0.935 µM (active), respectively.
For the compound `CO[C@H]1C[C@@H]2CC[C@@H](C)[C@@](O)(O2)C(=O)C(=O)N2CCCC[C@@H]2C(=O)O[C@H]([C@H](C)C[C@@H]2CC[C@H](OP(C)(C)=O)[C@H](OC)C2)CC(=O)[C@H](C)C=C(C)[C@@H](O)[C@@H](OC)C(=O)[C@H](C)C[C@H](C)C=CC=CC=C1C`, the Potency result in test [2], in test [4], in test [5] and in test [7] was “inactive” in each case.
For `CC[C@H]1OC(=O)[C@H](C)C(=O)[C@H](C)[C@@H](O[C@H]2O[C@H](C)C[C@H](N(C)C)[C@@H]2O)[C@](C)(OC)C[C@@H](C)C(=O)[C@H](C)[C@H]2N(CCCCn3cnc(-c4cccnc4)c3)C(=O)O[C@]12C`, the Potency in test [4] is 16.6 µM (active).
As for `COCCOC(=O)C1=C(C)NC2=C(C(=O)CC(c3ccccc3OC)C2)C1c1cccc(O)c1` (stereo not given), the Potency result in test [1] is “inactive”. Further, the Potency in test [2] is 16.6 µM (active); in test [7], 5.9 µM (active); in test [3], 0.001 µM (active).
As for `COc1cccc2c1CCCC2CCCN1CCN(C2CCCCC2)CC1` (stereo not given), the Potency in test [2] was 20.9 µM (active); in test [3], 16.6 µM (active). For the same compound, the Potency result in test [6] was “inactive”.
As for `CC=C(C)C(=O)O[C@H]1C(C)=C[C@]23C(=O)[C@@H](C=C(CO)[C@@H](O)[C@]12O)[C@H]1[C@@H](C[C@H]3C)C1(C)C`, the Potency in test [4] was 18.7 µM (active); in test [7], 0.0372 µM (active); in test [3], 4.69 µM (active).
Take `COCCCCC(=NOCCN)c1ccc(C(F)(F)F)cc1`: the Potency was 16.6 µM (active) in test [2] and 3.72 µM (active) in test [6]. In addition, the Potency entry in test [3] is “inactive”.
With `Nc1ncnc2c1ncn2[C@@H]1O[C@H](CO)C[C@@H]1O`, the Potency entry in test [8], in test [4] and in test [3] was “inactive” in each case.
On to `COc1ccc(-n2c(C)c([N+](=O)[O-])c3ccc(O)cc32)cc1`, for which the Potency entry in test [1] was “inactive”. Also, the Potency in test [2] is 0.833 µM (active); in test [4], 16.6 µM (active).
With `CN(C)CCC=C1c2ccccc2COc2ccc(CC(=O)O)cc21`, the Potency result in test [4], in test [5] and in test [7] was “inactive” in each case.
Take `CC(C)C(=O)Nc1ncc(-c2cc(C(F)F)nn2-c2c(Cl)cccc2Cl)s1`: the Potency in test [7] is 20.9 µM (active); in test [3] it was 8.33 µM (active).
On to `CCCCCCCCCCCC1=C(O)C(=O)C=C(O)C1=O`, for which the Potency in test [3] was 0.469 µM (active).
For the compound `CCn1c(C(=O)N(C2CC2)C2CC2)cc2c3c(ncn3C)c(Nc3cc(C)n(C)n3)nc21`, the Potency result in test [1], in test [2], in test [4], in test [5] and in test [6] was “inactive” in each case.
As for `Cc1ccc(/C=N/NC(=O)c2ccccc2Oc2ccccc2)o1`, the Potency entry in test [1] and in test [3] was “inactive” each time. Also, the Potency in test [2] was 18.7 µM (active).
On to `CCNc1cc(NC2CCC(O)CC2)nc(Nc2ccc3c(ccn3Cc3ccccc3)c2)n1` (stereo not given), for which the Potency is 20.9 µM (active) in test [5] and 23.5 µM (active) in test [7].
In the case of `CO[C@H]1C[C@@H]2CC[C@@H](C)[C@@](O)(O2)C(=O)C(=O)N2CCCC[C@@H]2C(=O)O[C@H]([C@H](C)C[C@@H]2CC[C@H](OCCO)[C@H](OC)C2)CC(=O)[C@H](C)C=C(C)[C@@H](O)[C@@H](OC)C(=O)[C@H](C)C[C@H](C)C=CC=CC=C1C`, in test [5], the Potency result was “inactive”.
Regarding `O=C1Nc2ccc(Cl)cc2C(C#CC2CC2)(C(F)(F)F)O1` (stereo not given), in test [2], the Potency is 20.9 µM (active).
For `CC(C)OC(=O)C(C)(C)Oc1ccc(C(=O)c2ccc(Cl)cc2)cc1`, the Potency entry in test [1], in test [2] and in test [3] was “inactive” each time. Moreover, in test [7], the Potency was 16.6 µM (active).
In the case of `COc1ccc(C2CC(c3ccccc3)=NN2c2ccc(S(N)(=O)=O)cc2)cc1` (stereo not given), the Potency in test [2] was 23.5 µM (active); in test [4], 16.6 µM (active); in test [3] it was 16.6 µM (active). For the same compound, the Potency result in test [7] was “inactive”.
Turning to `CC1CCC(C(=O)N(c2cc(C#CC(C)(C)C)sc2C(=O)O)C2CCC(O)CC2)CC1` (stereo not given), the Potency result in test [2] and in test [3] was “inactive” each time.
In the case of `COc1ccc2cc(-c3nc(-c4ccc(S(C)=O)cc4)[nH]c3-c3ccncc3)ccc2c1` (stereo not given), the Potency entry in test [1] and in test [7] was “inactive” in each case.
